Out of some 5,500 compounds screened, about 2,000 (36%) were called active. Inconclusive results (about 18%) are left out. Cut-off read from the data, not from the text of the source: active = normalized growth mostly below about 0.91 (no sharp cut-off); inconclusive = no clear call, values can overlap the other calls; inactive = mostly above about 0.92. Some of the results follow.
Assay: chemical genetic growth profiling, strain panel (AID 1159580);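 note: tested at 20 µM; growth read once vehicle control cultures reached saturation at 30 °C; 1 = growth at the plate median or of vehicle wells; lower values mean less growth of the strain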
Conditions: growth OD

Measured: normalized growth

CCn1cc(C(=O)O)c(=O)c2cnc(N3CCCC3)nc21
active: S. cerevisiae deletion strains, locus YLR262C, strain YPT6 (second series), stronger effect = lower value 0.789
inactive: S. cerevisiae deletion strains, locus YKL009W, strain mrt4, stronger effect = lower value 0.987 | S. cerevisiae deletion strains, locus YKL068W, stronger effect = lower value 1 | S. cerevisiae deletion strains, locus YKL085W, strain MDH1 (second series), stronger effect = lower value 0.998 | S. cerevisiae deletion strains, locus YKL085W, strain MDH1, stronger effect = lower value 0.998 | S. cerevisiae deletion strains, locus YKL160W, strain elf1, stronger effect = lower value 0.975 | S. cerevisiae deletion strains, locus YKL190W, strain CNB1, stronger effect = lower value 1 | S. cerevisiae deletion strains, locus YKR001C, strain vps1, stronger effect = lower value 0.943 | S. cerevisiae deletion strains, locus YKR026C, strain gcn3, stronger effect = lower value 1.02 | S. cerevisiae deletion strains, locus YKR091W, strain srl3, stronger effect = lower value 1 | S. cerevisiae deletion strains, locus YLL001W, strain dnm1, stronger effect = lower value 1.02 | S. cerevisiae deletion strains, locus YLL026W, stronger effect = lower value 1 | S. cerevisiae deletion strains, locus YLL041C, strain sdh2, stronger effect = lower value 0.993 | S. cerevisiae deletion strains, locus YLR027C, strain aat2, stronger effect = lower value 0.996 | S. cerevisiae deletion strains, locus YLR039C, strain RIC1, stronger effect = lower value 0.935 | S. cerevisiae deletion strains, locus YLR058C, strain SHM2, stronger effect = lower value 1.01 | S. cerevisiae deletion strains, locus YLR102C, strain apc9, stronger effect = lower value 1 | S. cerevisiae deletion strains, locus YLR113W, strain HOG1, stronger effect = lower value 0.986 | S. cerevisiae deletion strains, locus YLR221C, strain rsa3, stronger effect = lower value 0.994 | S. cerevisiae deletion strains, locus YLR258W, strain gsy2, stronger effect = lower value 1.02 | S. cerevisiae deletion strains, locus YLR262C, strain YPT6, stronger effect = lower value 0.904 | S. cerevisiae deletion strains, locus YLR268W, strain sec22, stronger effect = lower value 0.972 | S. cerevisiae deletion strains, locus YLR320W, strain mms22, stronger effect = lower value 1.03 | S. cerevisiae deletion strains, locus YLR330W, strain CHS5, stronger effect = lower value 1.01 | S. cerevisiae deletion strains, locus YLR342W, strain FKS1 (second series), stronger effect = lower value 1.04 | S. cerevisiae deletion strains, locus YLR342W, strain FKS1, stronger effect = lower value 1 | S. cerevisiae deletion strains, locus YLR357W, strain rsc2, stronger effect = lower value 1.01 | S. cerevisiae deletion strains, locus YLR370C, strain arc18, stronger effect = lower value 0.981 | S. cerevisiae deletion strains, locus YLR371W, strain rom2, stronger effect = lower value 0.998 | S. cerevisiae deletion strains, locus YLR384C, strain iki3, stronger effect = lower value 1.01 | S. cerevisiae deletion strains, locus YLR418C, strain cdc73, stronger effect = lower value 1.09 | S. cerevisiae deletion strains, locus YML016C, strain PPZ1, stronger effect = lower value 0.999 | S. cerevisiae deletion strains, locus YML032C, strain rad52, stronger effect = lower value 0.999 | S. cerevisiae deletion strains, locus YML120C, strain ndi1, stronger effect = lower value 0.981 | S. cerevisiae deletion strains, locus YML124C, strain tub3, stronger effect = lower value 0.993 | S. cerevisiae deletion strains, locus YMR058W, strain fet3, stronger effect = lower value 1 | S. cerevisiae deletion strains, locus YMR078C, strain ctf18, stronger effect = lower value 1 | S. cerevisiae deletion strains, locus YMR125W, strain sto1, stronger effect = lower value 1.01 | S. cerevisiae deletion strains, locus YMR129W, stronger effect = lower value 1 | S. cerevisiae deletion strains, locus YMR205C, strain PFK2, stronger effect = lower value 1.06 | S. cerevisiae deletion strains, locus YMR223W, strain ubp8, stronger effect = lower value 0.98 | S. cerevisiae deletion strains, locus YMR231W, strain pep5, stronger effect = lower value 1 | S. cerevisiae deletion strains, locus YMR263W, strain SAP30, stronger effect = lower value 1.01 | S. cerevisiae deletion strains, locus YMR307W, strain GAS1, stronger effect = lower value 1.06 | S. cerevisiae deletion strains, locus YNL067W, strain RPL9B, stronger effect = lower value 0.998 | S. cerevisiae deletion strains, locus YNL071W, strain lat1, stronger effect = lower value 1 | S. cerevisiae deletion strains, locus YNL128W, strain TEP1, stronger effect = lower value 1.05 | S. cerevisiae deletion strains, locus YNL153C, strain GIM3, stronger effect = lower value 0.996 | S. cerevisiae deletion strains, locus YNL183C, strain NPR1, stronger effect = lower value 0.924 | S. cerevisiae deletion strains, locus YNL209W, strain ssb2, stronger effect = lower value 0.993 | S. cerevisiae deletion strains, locus YNL233W, strain BNI4, stronger effect = lower value 1.02 | S. cerevisiae deletion strains, locus YNL248C, strain rpa49, stronger effect = lower value 0.956 | S. cerevisiae deletion strains, locus YNL250W, strain rad50, stronger effect = lower value 0.996 | S. cerevisiae deletion strains, locus YNL271C, strain bni1, stronger effect = lower value 1.02 | S. cerevisiae deletion strains, locus YNL298W, strain CLA4, stronger effect = lower value 1 | S. cerevisiae deletion strains, locus YNL307C, strain MCK1, stronger effect = lower value 1.03 | S. cerevisiae deletion strains, locus YNL322C, strain KRE1 (second series), stronger effect = lower value 1 | S. cerevisiae deletion strains, locus YNL322C, strain KRE1, stronger effect = lower value 0.999 | S. cerevisiae deletion strains, locus YNR049C, strain mso1, stronger effect = lower value 0.984 | S. cerevisiae deletion strains, locus YNR052C, strain pop2, stronger effect = lower value 0.961 | S. cerevisiae deletion strains, locus YOL006C, strain TOP1, stronger effect = lower value 1.06 | S. cerevisiae deletion strains, locus YOL012C, strain htz1 1.62 | S. cerevisiae deletion strains, locus YOL147C, strain pex11, stronger effect = lower value 0.998 | S. cerevisiae deletion strains, locus YOR001W, strain rrp6, stronger effect = lower value 0.958 | S. cerevisiae deletion strains, locus YOR061W, strain CKA2, stronger effect = lower value 1 | S. cerevisiae deletion strains, locus YOR069W, strain VPS5, stronger effect = lower value 1 | S. cerevisiae deletion strains, locus YOR070C, strain gyp1, stronger effect = lower value 1.01 | S. cerevisiae deletion strains, locus YOR080W, strain dia2, stronger effect = lower value 1.01 | S. cerevisiae deletion strains, locus YOR083W, strain WHI5, stronger effect = lower value 0.968 | S. cerevisiae deletion strains, locus YOR106W, strain vam3, stronger effect = lower value 0.936 | S. cerevisiae deletion strains, locus YOR136W, strain idh2, stronger effect = lower value 0.999 | S. cerevisiae deletion strains, locus YOR144C, strain elg1, stronger effect = lower value 0.988 | S. cerevisiae deletion strains, locus YOR184W, strain ser1, stronger effect = lower value 0.978 | S. cerevisiae deletion strains, locus YOR231W, strain MKK1, stronger effect = lower value 0.983 | S. cerevisiae deletion strains, locus YOR265W, strain rbl2, stronger effect = lower value 1.01 | S. cerevisiae deletion strains, locus YOR270C, strain vph1, stronger effect = lower value 1.02 | S. cerevisiae deletion strains, locus YOR290C, strain snf2, stronger effect = lower value 0.994 | S. cerevisiae deletion strains, locus YOR316C, strain cot1, stronger effect = lower value 1 | S. cerevisiae deletion strains, locus YPL051W, strain arl3, stronger effect = lower value 0.981 | S. cerevisiae deletion strains, locus YPL055C, strain LGE1, stronger effect = lower value 1.02 | S. cerevisiae deletion strains, locus YPL078C, strain atp4, stronger effect = lower value 0.974 | S. cerevisiae deletion strains, locus YPL106C, strain sse1, stronger effect = lower value 1.03 | S. cerevisiae deletion strains, locus YPL240C, strain hsp82, stronger effect = lower value 0.986 | S. cerevisiae deletion strains, locus YPL241C, strain CIN2, stronger effect = lower value 1.01 | S. cerevisiae deletion strains, locus YPL256C, strain CLN2, stronger effect = lower value 0.98 | S. cerevisiae deletion strains, locus YPR119W, strain clb2, stronger effect = lower value 0.996 | S. cerevisiae deletion strains, locus YPR141C, strain kar3, stronger effect = lower value 1 | S. cerevisiae deletion strains, locus YPR163C, strain tif3, stronger effect = lower value 1.02 | S. cerevisiae deletion strains, locus YPR167C, strain met16, stronger effect = lower value 0.986 | S. cerevisiae deletion strains, strain wtn01, stronger effect = lower value 0.987 | S. cerevisiae strains, strain wild type, stronger effect = lower value 1.01

Source: PubChem BioAssay AID1159580 (chemical genetic matrix, 2015)
